Screens as filed in PubChem.
TDP1 cell CPT: growth inhibition of DT40 Tdp1-/-;hTDP1 cells with camptothecin (screen for TDP1 inhibitors). Potency, µM (titrated, usually from 46.2 µM), hits mostly inhibitors. AID 686979. 12% of 420,000 active. chicken DT40 Tdp1-/-;hTDP1 cells + 20 nM CPT, ATP luminescence, 48 h; further: nearly all actives have a fitted effect of over 55% in size
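Chicken DT40 Tdp1-/- cells stably complemented with human TDP1 were seeded at 400 cells/well in medium containing 20 nM camptothecin, exposed to pin-transferred compounds, and grown at 37 °C for at least 48 hr. Viability was read as ATP luminescence.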
ELG1 repair inh: blocks ELG1-dependent DNA repair in HEK293T cells. HEK293T ELG1-luciferase reporter, luminescence, 16 h; DNA damage induced by 5-fluorouridine. Potency, µM (highest dose often 46.1 µM), hits mostly inhibitors. 2.3% of 330,000 active. AID 504467; further: nearly all actives have a fitted effect of over 55% in size
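5-Fluorouridine DNA damage + compound/DMSO, 2,000 cells/well, 16 h, 37 °C/5% CO2. ONE-Glo, 30 min RT, luminescence. Readout = decrease in reporter signal.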
DT40 TDP1 no CPT: qHTS for Inhibitors of human tyrosyl-DNA phosphodiesterase 1 (TDP1): qHTS in cells in absence of CPT; DT40 Tdp1-/- hTDP1 cells, no CPT, ATP luminescence, 48 h; Potency, µM (titrated, usually from 46.2 µM), hits mostly inhibitors; 15% of 420,000 active; further: nearly all actives have a fitted effect of over 55% in size
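Cells were dispensed at 400 per well, compounds added by pin tool, plates incubated ≥48 hr at 37 °C, then CellTiter-Glo added for 30 min at room temperature before luminescence reading. Line: DT40 Tdp1-/- complemented with hTDP1; camptothecin omitted.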
Gal4-VP16 FLuc: Gal4-VP16 reporter inhibition counter-screen; Drosophila S2 Gal4-VP16 UAS-luciferase, luminescence, 20 h; Potency, µM (titrated, usually from 53.6 µM), actives largely listed as inhibitors; 3.5% of 310,000 active; AID 2546;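 further: Gal4-VP16 expression switched on by copper sulfate through the metallothionein promoter; nearly all actives have a fitted effect of over 50% in size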
IL-1B inflam inh: blocks inflammasome-driven IL-1 beta release. THP-1 LPS/ATP IL-1B secretion, AlphaLISA, 16 h; hits give low values. activity change, % at 57.5 µM. 4.7% of 360,000 active. AID 743279; in the data active means activity change below about -50%; inconclusive means mostly about -30% to -49%
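Secreted IL-1B measured by AlphaLISA bead assay after 16 h compound exposure of THP-1 cells; compounds (final up to 57.5 uM) added 1 h before LPS (250 ng/mL) and ATP (1.25 mM) stimulation; lower signal means less secretion.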
RORg inh: ROR gamma (mouse) transcription inhibition; AID 2551; P51450; 5.4% of 310,000 active; Drosophila S2 Gal4-RORgamma UAS-luciferase reporter, 20 h; Potency, µM (doses to about 53.6 µM), actives largely listed as inhibitors; further: nearly all actives have a fitted effect of over 60% in size
Target sequence (P51450 whole entry, looked up, the tested form may be a part): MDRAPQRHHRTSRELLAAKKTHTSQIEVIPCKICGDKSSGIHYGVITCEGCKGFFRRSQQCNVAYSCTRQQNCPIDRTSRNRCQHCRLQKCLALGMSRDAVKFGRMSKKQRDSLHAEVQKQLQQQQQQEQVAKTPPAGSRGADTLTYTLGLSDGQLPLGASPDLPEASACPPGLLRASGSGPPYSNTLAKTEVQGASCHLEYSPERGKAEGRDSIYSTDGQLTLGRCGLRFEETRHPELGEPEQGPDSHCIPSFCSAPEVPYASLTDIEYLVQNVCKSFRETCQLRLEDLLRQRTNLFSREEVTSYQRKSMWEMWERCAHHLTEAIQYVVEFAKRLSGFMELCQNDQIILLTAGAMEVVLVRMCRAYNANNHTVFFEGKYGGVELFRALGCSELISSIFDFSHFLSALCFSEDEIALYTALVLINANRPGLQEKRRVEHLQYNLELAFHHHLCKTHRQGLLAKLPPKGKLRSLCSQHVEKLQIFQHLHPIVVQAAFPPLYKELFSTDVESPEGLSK
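Drosophila Schneider cells stably carrying a metallothionein-driven Gal4 DBD–ROR gamma fusion and a UAS-Photinus luciferase reporter were exposed to compound for 1 hr, then induced with copper sulfate (700 uM final) for 20 hr at ambient temperature before luminescence reading.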
Of the large screens only hits and unclear results are named; the others gave an inactive call. The list is not random: actives were taken first. Their share in the collection is about 21%. Unless noted, the call rests on the fitted dose curve; in most records, active means well fitted curve in the direction sought with a large enough effect; inconclusive means small, poorly fitted or top-dose-only effect, or another doubt; inactive means no such curve, though single readings can be large; an effect the other way counts as inactive or inconclusive.

Cc1cccc(Nc2nc(N)nc(CN3CCN(C)CC3)n2)c1	none
CCCCN(C)C(=O)c1ccc(Nc2nc(C(N)COCc3ccccc3)cs2)nc1 (stereo not given)	TDP1 cell CPT 12µM, DT40 TDP1 no CPT 15µM, IL-1B inflam inh inconclusive (no result: ELG1 repair inh, Gal4-VP16 FLuc, RORg inh)
CC1CCN(S(=O)(=O)c2ccc3c(c2)N(CC(=O)NCCN(C)C)C(=O)CS3)CC1	none (no result: ELG1 repair inh, Gal4-VP16 FLuc, IL-1B inflam inh, RORg inh)
O=C(NC(Nc1nc2ccccc2s1)(C(F)(F)F)C(F)(F)F)c1ccccc1	none
CN(C(=O)CN1C(=O)c2cccc(N)c2C1=O)C1CCCCC1	none (no result: Gal4-VP16 FLuc, RORg inh)
COc1ccc(C(C(=O)NC(C)(C)C)N(C(=O)CCC(=O)Nc2cc(C)on2)c2cc(C)cc(C)c2)cc1 (stereo not given)	TDP1 cell CPT inconclusive, DT40 TDP1 no CPT 21µM, RORg inh inconclusive
Cc1ccc(N2CCN(S(=O)(=O)c3ccc4oc(=O)ccc4c3)CC2)c(C)c1	TDP1 cell CPT 16.4µM, DT40 TDP1 no CPT inconclusive, RORg inh inconclusive
CCOc1cc2sc(N3CCC(C(=O)Nc4cc(C)cc(C)c4)CC3)nc2cc1Br	TDP1 cell CPT 21µM (no result: ELG1 repair inh, Gal4-VP16 FLuc, IL-1B inflam inh, RORg inh)
CCC/C(O)=C1\C(=O)CC(C)(C)CC1=Nc1ccc(OC)cc1OC	TDP1 cell CPT 2.91µM, ELG1 repair inh inconclusive, DT40 TDP1 no CPT 2.06µM
COc1ccc(C[C@@H]2CN3C(=NC[C@@H]3C)N2CCNC(=O)c2ccc(C)c(Br)c2)cc1	TDP1 cell CPT 23µM, DT40 TDP1 no CPT 13µM, IL-1B inflam inh inconclusive
COc1ccccc1NC(=O)c1ccc[n+]([O-])c1	none
C=CCNC(=S)Nc1ccc(Cl)cc1F	ELG1 repair inh inconclusive, RORg inh 14µM
COC(=O)C1=C(C)N(Cc2ccccc2)C(=S)N[C@H]1c1cccc(F)c1	TDP1 cell CPT inconclusive, Gal4-VP16 FLuc 13µM, RORg inh 4.5µM
Cc1ccc2c(c1)N(Cc1ccccc1)C(=O)C(C)O2 (stereo not given)	none (no result: ELG1 repair inh, Gal4-VP16 FLuc, RORg inh)
Cc1ccc(S(=O)(=O)N2[C@@H](CO)CO[C@H]2CC(=O)OCc2ccccc2)cc1	none (no result: ELG1 repair inh, Gal4-VP16 FLuc, RORg inh)
Cc1ccc(Nc2nc(N)nc(CSc3nncn3C)n2)cc1	ELG1 repair inh inconclusive, Gal4-VP16 FLuc 11µM
COc1ccc(/C=C(\C#N)c2nc3ccc(C)cc3[nH]2)cc1Oc1ccc(C(F)(F)F)cc1[N+](=O)[O-]	TDP1 cell CPT inconclusive, ELG1 repair inh inconclusive, DT40 TDP1 no CPT 16.4µM
COc1ccc(-c2csc(C(O)c3ccc(F)cc3)n2)cn1 (stereo not given)	none (no result: ELG1 repair inh, Gal4-VP16 FLuc, RORg inh)
CC(=O)OC1CCC2(C)C3CC(=O)C4(C)C(CC5OC6(CCC(C)CO6)C(C)C54)C3CC[C@H]2C1 (stereo not given in full)	none (no result: ELG1 repair inh, IL-1B inflam inh)
Fc1ccc(Nc2nc(NCc3cccs3)nc3ccsc23)cc1	TDP1 cell CPT inconclusive, DT40 TDP1 no CPT 21µM (no result: ELG1 repair inh, Gal4-VP16 FLuc, RORg inh)
CCOC(=O)c1ccccc1NC(=O)N1CCN(Cc2cc(=O)n3nc(-c4ccccc4)sc3n2)CC1	none (no result: ELG1 repair inh, Gal4-VP16 FLuc, IL-1B inflam inh, RORg inh)
O=C(C[C@H]1C/C=C\CC[C@H](Cc2ccc(F)cc2)C(=O)OC[C@H]2CCCN2C1=O)NCCO	none (no result: Gal4-VP16 FLuc, RORg inh)
CC1CCc2cccc3c2N1c1cc(C#N)c(C#N)cc1O3 (stereo not given)	DT40 TDP1 no CPT inconclusive
CCC(CC)C(=O)Nc1cccc(C(=O)Nc2ccc(S(=O)(=O)Nc3ccc(C)cc3)cc2)c1	TDP1 cell CPT 21µM, ELG1 repair inh inconclusive, DT40 TDP1 no CPT inconclusive, IL-1B inflam inh inconclusive, RORg inh inconclusive
CCOc1ccc(Nc2cc(C)nc3nc(Cc4ccc(Cl)cc4)nn23)cc1	TDP1 cell CPT inconclusive (no result: ELG1 repair inh, Gal4-VP16 FLuc, IL-1B inflam inh, RORg inh)
COc1ccc(-c2cc(C(=O)NCCN3CCOCC3)no2)cc1OC	none
CCOc1ccccc1N(CC(=O)NCCSc1ccccn1)S(=O)(=O)c1ccccc1	TDP1 cell CPT inconclusive, DT40 TDP1 no CPT inconclusive
c1c2c(cc3sc(N4CCOCC4)nc13)OCCO2	TDP1 cell CPT inconclusive, ELG1 repair inh inconclusive, DT40 TDP1 no CPT 18µM, Gal4-VP16 FLuc 4.5µM, RORg inh 3.5µM
